Assay outcomes as filed in PubChem.
Hits are enriched below; roughly 3% of the tested compounds scored in any of these assays.
Tau FP inhib – inhibitors of human tau fibril formation; K18 P301L tau heparin fibrillization, Alexa594 FP, 6 h; Potency, µM (series often up to 57.7 µM), most hits filed as inhibitors; AID 1468; hit rate 0.39% among 280,000; P10636; also: nearly all actives have a fitted effect of over 55% in size
Target sequence (P10636 561-689 P618L limits assumed): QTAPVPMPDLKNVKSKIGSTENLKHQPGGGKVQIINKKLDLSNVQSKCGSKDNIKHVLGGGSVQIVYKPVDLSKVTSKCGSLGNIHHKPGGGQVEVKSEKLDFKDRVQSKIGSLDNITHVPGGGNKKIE
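Read-out: fluorescence polarization of Alexa 594-labeled tau (0.24 uM), 555 nm excitation, 632 nm emission. Mixtures held 15 uM unlabeled K18 P301L, compound and 20 uM heparin, pH 7 acetate buffer, incubated 6 hr at 37 C.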
Tau fluor cs – counter-screen for tau fibril formation inhibitors; tau K18 P301L Alexa594 fluorescence, heparin fibrillization; Potency, µM (doses to about 57.7 µM); hit rate 0.93% among 280,000; AID 1463; also: nearly all actives have a fitted effect of over 55% in size
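Human K18 P301L tau (15 uM unlabeled plus 0.24 uM Alexa 594-labeled, final) in 100 mM sodium acetate pH 7 was mixed with compound and 20 uM heparin and incubated 6 hr at 37 C.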
TexasRed fluor – alters Texas Red total fluorescence, flagging assay interference | TRb/SRC2 Texas Red total fluorescence interference | AID 1479 | hit rate 0.29% among 280,000 | Potency, µM (doses to about 106 µM); active = well fitted curve in either direction with a large enough effect; inconclusive = small, poorly fitted or top-dose-only effect
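Flags fluorescent or light-absorbing compounds by total fluorescence, S + 2P, at 555 nm excitation and 632 nm emission. Mixture: 20 nM Texas Red SRC2 peptide, 0.6 uM human TRb LBD, 1 uM T3, 5% DMSO; compound exposure 5 h at ambient temperature.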
Tau fibril ThT – blocks human tau fibril formation measured by thioflavin T. hit rate 2.1% among 270,000. Potency, µM (series often up to 57.4 µM), hits mostly inhibitors. AID 1460. P10636. recombinant tau K18 P301L (four-repeat tau fragment), heparin-induced fibrillization, ThT fluorescence; also: nearly all actives have a fitted effect of over 55% in size
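In this qHTS, human K18 P301L tau is incubated with compound and heparin for 6 hr at 37 C, and Thioflavin T fluorescence then reports fibril load.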
TRb-SRC2 inh – TRbeta-SRC2 interaction inhibition; TRbeta-SRC2 peptide binding, fluorescence polarization; receptor liganded with 1 µM T3; Potency, µM (titrated, usually from 106 µM), actives largely listed as inhibitors; hit rate 0.065% among 280,000; also: nearly all actives have a fitted effect of over 50% in size
Target sequence (P10828 whole entry, looked up): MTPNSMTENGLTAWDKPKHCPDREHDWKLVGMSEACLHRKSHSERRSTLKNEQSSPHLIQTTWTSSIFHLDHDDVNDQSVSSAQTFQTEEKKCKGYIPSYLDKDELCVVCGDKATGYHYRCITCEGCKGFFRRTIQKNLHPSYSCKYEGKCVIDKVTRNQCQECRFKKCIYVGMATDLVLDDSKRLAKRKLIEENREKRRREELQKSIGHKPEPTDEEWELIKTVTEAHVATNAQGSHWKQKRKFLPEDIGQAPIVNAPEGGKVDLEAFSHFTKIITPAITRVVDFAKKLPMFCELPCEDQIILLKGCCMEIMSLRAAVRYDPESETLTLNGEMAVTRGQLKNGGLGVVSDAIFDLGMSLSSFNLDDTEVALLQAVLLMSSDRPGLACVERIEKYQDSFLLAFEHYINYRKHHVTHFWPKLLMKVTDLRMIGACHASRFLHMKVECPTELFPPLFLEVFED
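Read-out is fluorescence polarization (555 nm excitation, 632 nm emission) of a Texas Red SRC2 coactivator peptide; loss of signal reflects blocked binding to human TRb ligand-binding domain in the presence of 1 uM T3.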
Numbers stand for hits; - = inactive; ? = inconclusive; . = no result shown; ! = a repeat was not active; [ ] = another dose, or the depositor's remark. Unless noted, calls follow the shape of the dose curve; as a rule, active = well fitted curve in the direction sought with a large enough effect; inconclusive = small, poorly fitted or top-dose-only effect, or another doubt; inactive = no such curve, though single readings can be large; an effect the other way counts as inactive or inconclusive.

SMILES	Tau FP inhib	Tau fluor cs	TexasRed fluor	Tau fibril ThT	TRb-SRC2 inh
COc1ccccc1-c1c(-c2ccc(O)cc2O)n[nH]c1C(F)(F)F	-	8.9µM[quencher]	-	-	-
CCCSC1=N/C(=C\C=C\c2ccco2)C(=O)S1	?	?	?	14µM	-
COc1cccc2[nH]c3c(N4CCCCC4)ncnc3c12	-	-	-	-	-
CCCNC(=O)C1CCC(Cn2c(=O)c3sccc3n(CC(=O)N(CC)CC)c2=O)CC1 (stereo unspecified)	-	-	-	-	-
Nc1cccc(Nc2nc(OC(C(F)(F)F)C(F)(F)F)nc(OC(C(F)(F)F)C(F)(F)F)n2)c1	-	14µM[quencher]	-	-	-
NNc1nc2ccccc2nc1C(F)(F)F	-	-	-	?	-
Cc1ccccc1Cn1c(=O)n(CC2CCC(C(=O)N3CCC(C)CC3)CC2)c(=O)c2sccc21 (stereo unspecified)	-	-	-	-	-
Cc1cccc(NS(=O)(=O)c2ccc3c(c2)[C@H]2C=CC[C@H]2[C@@H](c2ccc(F)cc2)N3)c1	-	5.62µM[quencher]	-	?	-
Cc1[nH]c2ccccc2c1SCCNC(=O)c1ccccc1F	-	25µM[quencher]	-	?	-
Cc1cccc2[nH]c3c(N4CC=C(c5ccc(F)cc5)CC4)ncnc3c12	?	14µM[quencher]	-	?	-
COc1cc2nccc(Oc3ccc(NC(=O)Nc4ccc(F)cc4F)c(F)c3)c2cc1OC	.	.	-	.	-
CC(=O)C1=C(C)NC(SCC(=O)c2cc(Cl)ccc2Cl)=C(C#N)C1c1ccco1 (stereo unspecified)	?	?	-	28µM	-
Brc1ccc(Oc2ccc(Br)cc2)cc1	.	.	-	.	-
Cc1ccc2[nH]c(=O)c(CN(C(=O)c3cccc(Cl)c3)C(C)(C)C)cc2c1	-	-	32µM[quencher]	-	-
COc1cc(/C=C2\CC/C(=C\c3cc(OC)c(O)c(OC)c3)C2=O)cc(OC)c1O	?	14.1µM[quencher]	-	6.31µM	-
Cc1cc2ccccc2n1CCNC(=O)c1cc(C(F)(F)F)cc(C(F)(F)F)c1	-	-	-	-	-
O=C(CCc1ccccc1)NCCc1csc(-c2cccc(F)c2)n1	-	-	-	-	-
COc1ccc(-c2n[nH]c(C)c2-c2cc(OC)ccc2O)cc1	-	-	-	-	-
CCOC(=O)c1c(-c2ccccc2)oc2ccc(N(C(C)=O)S(=O)(=O)c3ccc(CC)cc3)cc12	-	-	-	-	-
O=C(CCCOc1ccc(Cl)cc1Cl)N/N=C/c1ccccc1	-	-	-	-	-
NNC(=O)c1ccc(N2CCc3ccccc32)c([N+](=O)[O-])c1	-	?	-	14µM	-
COc1ccc(CN2C=C3C(=O)C(C)(OC(=O)C4CCCC4)C(=O)C=C3C=C2c2ccsc2)cc1 (stereo unspecified)	?	-[11.6 µM]	-[11.2 µM]	18µM!	-[11.2 µM]
COc1ccc(N=C(NN)c2ccc3ccccc3n2)cc1	-	-	-	16µM	-
Cc1ccc[n+](-c2nc([O-])sc2/C=N/Nc2ccc([N+](=O)[O-])cc2)c1	-	-	-	14.1µM	-
Nc1ncnc2c1ncn2[C@@H]1O[C@H](C(=O)NC2CC2)[C@@H](O)[C@H]1O	-	-	-	-	-
SMILES	Tau FP inhib	Tau fluor cs	TexasRed fluor	Tau fibril ThT	TRb-SRC2 inh
COC(=O)c1ccc(C23CC2(C(NP(=O)(c2ccccc2)c2ccccc2)c2ccccc2)C3)cc1 (stereo unspecified)	-	-	-	?	-
Cc1cc2nc3c(=O)n(CCc4ccccc4)c(=O)[nH]c3nc2cc1N	?	8.9µM[quencher]	-	.	-
Cc1ccccc1CN1C(=O)C(O)(c2c[nH]c3ccccc23)c2cc(Cl)ccc21 (stereo unspecified)	-	?	-	-	-
C#CC(C)OC(=O)c1nnc2c3ccccc3n(COC)c2n1 (stereo unspecified)	-[11.6 µM]	-[11.6 µM]	-[11.2 µM]	-[11.5 µM]	-[11.2 µM]
O=[N+]([O-])c1ccc(N2CCN(C(=S)Nc3cccc(F)c3)CC2)cc1	-	?	-	16µM	-
COC(=O)[C@@H]1CC[C@H](C)[C@@H](c2ccc(C)cc2)N1C(=O)c1ccc(/C=N\OC[C@@H](C)[C@H](OCc2ccccc2)C(C)C)cc1	-[11.6 µM]	-[11.6 µM]	-[11.2 µM]	-[11.5 µM]	-[11.2 µM]
COc1cc(/C=N/NC(=O)c2cc(-c3ccco3)nc3ccccc23)cc(OC)c1O	-	?	-	?	-
COC(=O)C(Nc1ccccc1Cl)(c1cc(C)c(O)c(C)c1)C(F)(F)F (stereo unspecified)	?	?	-	-	-
Nc1ccc2nc3c(=O)n(CCc4ccccc4)c(=O)[nH]c3nc2c1	?	?	-	.	-
CCCC1=NN2C(=N)/C(=C\c3ccc(SCc4ccco4)o3)C(=O)N=C2S1	-	-	50.1µM[fluorescent]	10µM	?
N#C/C(=C\c1cc2ccccc2nc1N1CCCCC1)C(N)=O	-	-	-	?	-
Cc1ccc(N2CCN(C(=S)c3ccc(-c4ccccc4[N+](=O)[O-])o3)CC2)cc1	-	?	-	?	-
CS(=O)(=O)c1ccc2c(c1)sc1nc(=O)c(/C=C3/C=CC(=O)C(O)=C3)c(N)n12	-	?	-	4µM	-
CCOc1ccc2c(O)csc2c1	?	-	-	25µM	-
CC(C)c1ccc(Nc2cc(C(=O)NCCCN(C)Cc3ccccc3)c3ccccc3n2)cc1	-	?	-	-	-
CCC1=NN2C(=N)/C(=C/c3c(C)nn(-c4ccccc4)c3Cl)C(=O)N=C2S1	-	-	-	-	-
COC(=O)c1ccccc1NC(=O)Cn1c(=O)n(CCCC(=O)NCc2ccccc2OC)c(=O)c2ccccc21	-	-	-	-	-
CCCCCCCCCCCCCCCCn1cc[n+](Cc2ccccc2)c1C	.	.	-	.	-
CN(C)c1ccc(/C=C/C=C2/SC(=S)N(c3ccccc3)C2=O)cc1	-	0.708µM[fluorescent]	3.16µM[fluorescent]	2.51µM	?
CCOC(=O)c1cnc2ccc(Cl)cc2c1Nc1ccc(N2CCOCC2)cc1	-	?	-	16µM	-
Cc1ccc(C(=O)NCCSc2c(C)[nH]c3ccccc23)cc1[N+](=O)[O-]	-	-	-	-	-
Cc1cccc(NC(=O)c2nc[nH]c2C(=O)N[C@@H](CC(C)C)C(=O)OCc2ccccc2)c1	25µM	?	-	-	-
O=C(O)c1ccc(N/N=C/c2ccnc3ccccc23)cc1	-	?	-	5µM	-
CC(=O)OCC1OC(c2cc(C)cc(C)c2)C=CC1OC(C)=O (stereo unspecified)	-[11.6 µM]	-[11.6 µM]	-[11.2 µM]	-[11.5 µM]	-[11.2 µM]
O=C(CCc1ccc(S(=O)(=O)N2CCOCC2)cc1)N/N=C/c1ccc(F)cc1F	-	-	-	-	-
